Screening results deposited in PubChem by National Center for Advancing Translational Sciences (NCATS).
Compounds with a hit are over-represented: about 7.4% of the library has one in this group of screens.
FLuc counter = qHTS profiling assay for firefly luciferase inhibitor/activator using purifed enzyme and Km concentrations of substrates (counterscreen for miR-21 project); 360,000 tested, 6.9% active; Potency, µM (titrated, usually from 57.5 µM), inactives show at the top dose activity change, negative = inhibition, actives largely listed as inhibitors; purified FLuc, Km substrates, luminescence inhibition;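 further: plate controls were vehicle for no effect and reference inhibitor for full effect; nearly all actives have a fitted effect of over 55% in size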
Target sequence (P08659 whole entry, looked up): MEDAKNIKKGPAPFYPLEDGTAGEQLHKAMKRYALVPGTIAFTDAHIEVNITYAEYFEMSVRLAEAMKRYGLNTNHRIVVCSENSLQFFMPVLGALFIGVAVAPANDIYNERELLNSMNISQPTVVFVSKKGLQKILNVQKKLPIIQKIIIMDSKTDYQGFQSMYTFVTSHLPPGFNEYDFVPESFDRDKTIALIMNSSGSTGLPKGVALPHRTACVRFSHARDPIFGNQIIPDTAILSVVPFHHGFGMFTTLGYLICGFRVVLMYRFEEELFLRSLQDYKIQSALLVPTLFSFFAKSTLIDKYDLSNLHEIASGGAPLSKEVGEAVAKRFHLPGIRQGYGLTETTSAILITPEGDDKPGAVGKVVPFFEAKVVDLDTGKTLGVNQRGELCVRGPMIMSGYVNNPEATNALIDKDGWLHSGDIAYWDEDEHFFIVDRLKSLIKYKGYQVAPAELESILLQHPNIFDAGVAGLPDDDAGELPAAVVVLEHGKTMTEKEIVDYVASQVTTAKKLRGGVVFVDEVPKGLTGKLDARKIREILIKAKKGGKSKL
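Purified P. pyralis luciferase, 10 nM final, with Km-level 10 uM D-luciferin and 10 uM ATP in 50 mM Tris acetate pH 7.5, 10 mM Mg acetate, 0.01% Tween-20, 0.05% BSA; 6-point qHTS titration about 60 µM downward; luminescence read.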
NPC1 promoter act = qHTS Assay for NPC1 Promoter Activators; 320,000 tested, 2.4% active; AID 485313, 2010; Potency, µM (top dose mostly 9.22 µM), inactives show at the highest dose activation, actives largely listed as activators; Huh7 NPC1 promoter luciferase reporter, 24 h; further: % of control where 0% means no effect; nearly all actives have a fitted effect of over 60% in size
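Huh7 cells stably carrying NPC1 promoter–luciferase, plated in Opti-MEM with 10% FBS for 2 h, were exposed to compound in DMSO for 24 h at 37 °C; luciferase reagent was added for 10 min and luminescence read.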
ELG1 genotox = qHTS screen for small molecules that induce genotoxicity in human embryonic kidney (HEK293T) cells expressing luciferase-tagged ELG1 | HEK293T ELG1-luciferase reporter, luminescence, 16 h | Potency, µM (highest dose often 46 µM), without a hit: at the highest dose activity change, positive = activation, most hits filed as activators | 330,000 tested, 1.3% active | AID 504466, 2011; further: % of control where 0% means no effect; nearly all actives have a fitted effect of over 60% in size
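Reporter readout depends on ELG1 protein level, which increases with genetic stress. After 16 hr compound exposure at 37 °C, luciferase activity was quantified using ONE-Glo.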
KinaseGlo FLuc = Counterscreen for Luciferase (Kinase-Glo TM) Inhibition | Luciferin 4-monooxygenase (Photuris pensylvanica), Q27757 | Potency, µM (doses to about 38.3 µM), without a hit: at the top dose activity change, negative = inhibition, actives largely listed as inhibitors | 200,000 tested, 0.28% active | Kinase-Glo luciferase, ATP luminescence, 8 min; further: on the % scale 0 is the no-effect control and ±100 the full control effect; nearly all actives have a fitted effect of over 60% in size
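Compound is pinned into ATP-containing buffer (10 uM ATP, imidazole pH 7.2, 7 mM MgCl2). Kinase-Glo luciferase reagent is then added. Light output is recorded following an 8-min room-temperature incubation.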
SMN2 splice enh = qHTS Assay for Enhancers of SMN2 Splice Variant Expression | HEK293 SMN2-luciferase splicing reporter, luminescence, 30-36 h | Potency, µM (doses to about 46.1 µM), for inactives: at the top dose activity change, positive = activation, actives largely listed as activators | 210,000 tested, 2.8% active | AID 1458, 2008; further: % of control where 0% means no effect; nearly all actives have a fitted effect of over 55% in size
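qHTS luciferase splicing reporter: luminescence rises when SMN2 exon 7 is included in transfected HEK293 cells. Compound exposure lasted 30-36 h at 37C, with 4.5 mM final sodium butyrate as control, followed by a ONE-Glo read.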
Rab9 prom act = qHTS Assay for Rab9 Promoter Activators; Huh7 Rab9 promoter-luciferase reporter, luminescence, 24 h; Potency, µM (doses to about 9.22 µM), for inactives: at the top dose activation, negative = inhibition, most hits filed as activators; 320,000 tested, 2.8% active; further: % of control where 0% means no effect; nearly all actives have a fitted effect of over 60% in size
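Cells were plated at 1500 per well in reduced-serum medium with 10% FBS and left 2 h. Compound in DMSO was then added for 24 h at 37 °C. Reporter signal was read by luminescence after 10 min with luciferase detection reagent.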
Numbers without * were called inactive; ? = inconclusive; . = not tested or not shown; [ ] = remark or other dose. The call rests on the fitted dose curve; in most records, active means well fitted curve in the direction sought with a large enough effect; inconclusive means small, poorly fitted or top-dose-only effect, or another doubt; inactive means no such curve, though single readings can be large; an effect the other way counts as inactive or inconclusive. Potency means the concentration at half of the fitted maximal effect.

SMILES | FLuc counter | NPC1 promoter act | ELG1 genotox | KinaseGlo FLuc | SMN2 splice enh | Rab9 prom act
O=C(CSc1nc2ccccc2[nH]1)Nc1ccc2c(c1)OCCO2 | 8.5µM* | 18% | 4% | 14% | -6% | ?
Cc1ccc(CN2C(=O)C3(SCC(=O)N3c3ccc(C)c(C)c3)c3ccccc32)cc1 (centres undefined) | -13% | . | . | . | . | .
COc1ccc(Br)cc1Cn1nnc(C(=O)Nc2ccc3c(c2)OCCO3)c1N | ? | 0% | -7% | . | . | -2%
O=C(OCc1nnc(-c2ccccc2)o1)c1cc(=O)c2ccccc2o1 | ? | 3% | 8% | 7% | 6% | 5%
O=C(NC(C(=O)N/N=C/c1ccccn1)c1n[nH]c(=O)c2ccccc12)c1ccccc1 (centres undefined) | ? | -6% | 2% | . | . | -1%
Cc1cccc(Oc2ccc(NC(=O)c3ccccc3C(=O)O)cc2)c1C | 19µM* | 0% | -2% | -3% | -14% | -2%
CN(C(=O)C1CCC(=O)N(CCCN2CCCC2=O)C1)C(C1CC1)C1CC1 (centres undefined) | 2% | -1% | 2% | . | . | 0%
Cc1ccc(NC(=O)Cn2c(=O)n(-c3ccc(C)cc3)c(=O)c3ccc(C(=O)NCc4ccccc4Cl)cc32)cc1 | 0% | . | . | . | 6% | .
Cc1ccc(Cn2cc(S(=O)(=O)c3cccc(Cl)c3)c(=O)c3cc(F)c(N4CCOCC4)cc32)cc1 | 1% | . | . | . | . | .
COc1cc(/C=N/Nc2nc3ccccc3s2)cc([N+](=O)[O-])c1O | 11µM* | ? | 4% | . | . | 22%
C/C(=N/OCO/N=C(/C)c1ccc(F)cc1)c1ccc(F)cc1 | 3% | 0% | 5% | 3% | 8.9µM* | 10%
Cc1ccc(C(=O)COC(=O)CCC(=O)Nc2ccc(Oc3ccccc3)cc2)cc1 | -3% | . | . | . | -6% | .
O=C(CCS(=O)(=O)c1ccc(Br)cc1)N1CCN(c2ccccc2)CC1 | 1% | -1% | -1% | -1% | 5% | -3%
CCOC(=O)C1(Cc2cccc(F)c2)CCN(C(=O)Cn2cnnn2)CC1 | -4% | 2% | 1% | . | . | -1%
O=C(O)c1ccc(NC(=S)NC(=O)c2ccc(-c3ccccc3)cc2)cc1 | 6µM* | 21% | 14% | -2% | 0% | ?
COc1cc2c(cc1OC)C1N(CC2)C(=O)CCC12C(=O)CCCC2=O (centres undefined) | . | . | . | -3% | 29% | .
CCOC(=O)c1c(C)oc2c1c(C=NCC1CCCO1)c(O)c1ccccc12 (centres undefined) | 9.5µM* | 0% | -11% | -5% | 25% | -3%
COc1cccc(/C=N/Nc2ncnc(N)c2[N+](=O)[O-])c1OC | 4.8µM* | 1.8µM* | ? | -22% | 3.2µM* | 0.56µM*
COc1ccc(-n2cc(C(=O)NCc3ccccc3Cl)c3ccccc3c2=O)cc1 | -18% | . | . | . | . | .
O=C(CN(C(=O)c1ccccc1Cl)N1C(=O)CCCC1=O)c1ccc(Cl)cc1 | -3% | 0% | 0% | 2% | -1% | -5%
O=C(CSc1ncc(-c2ccc(F)cc2)[nH]1)N1CCCCC1 | ? | 28% | ? | -2% | 11µM* | ?
O=C(/C=C/c1ccc2c(c1)OCO2)N1CCN(c2ccc(Cl)cc2)CC1 | -3% | -1% | 2% | 2% | -36% | -2%
O=C(Nc1cccc(F)c1)c1ccc2snnc2c1 | 1% | . | . | . | 8% | .
CCC(=O)Nc1cc(C)c(NC(=O)c2ccccc2OC)cn1 | -10% | 4% | 19% | -18% | -9% | 0%
Nc1ccc(O)cc1C(=O)OCC(=O)C12CC3CC(CC(C3)C1)C2 | 15µM* | 0% | -1% | 1% | -23% | -6%
SMILES | FLuc counter | NPC1 promoter act | ELG1 genotox | KinaseGlo FLuc | SMN2 splice enh | Rab9 prom act
Cc1ccc(Cl)cc1N1CCN(S(=O)(=O)c2ccc3oc(=O)c4ncn(C)c4c3c2)CC1 | 3% | . | . | . | -13% | .
Cc1cccc(-n2c(O)c(C=Nc3cccc(O)c3)c3ccccc3c2=O)n1 | -11% | -1% | -7% | . | . | 1%
O=C(NC1=NCCS1)c1cc(-c2cccs2)nc2ccccc12 | 12µM* | 2% | -10% | . | . | 0%
CCCCc1c(C)nn(-c2nnc3c4ccccc4n(C)c3n2)c1C | 6.7µM* | 22% | 3% | -3% | -5% | 6%
Cc1ccc(C)c(NC(=O)Cn2cc(S(=O)(=O)N3CCCC3)c(S(=O)(=O)N3CCCC3)c2)c1 | -2% | . | . | . | . | .
O=C(Nc1nnc(-c2ccc3c(c2)OCCO3)o1)c1ccc(Cc2ccccc2)cc1 | -2% | 2% | -11% | 0% | -17% | -7%
O=C(N/N=C/c1cccc(Oc2ccccc2)c1)c1ccccc1F | 17µM* | -5% | ? | . | . | 21%
CCOC(=O)C1CCCN(C(=O)c2cc(-c3ccc(C)cc3)on2)C1 (centres undefined) | 12µM* | ? | ? | 8% | ? | 0.89µM*
COc1ccc(/C=N/Nc2cc(C)nc3ccc(Br)cc23)cc1 | 21µM* | 0% | -6% | . | . | -4%[1.84 µM]
COc1ccc(/C=C/C2=NNC(=O)CC2)cc1 | ? | 27% | ? | -15% | 16µM* | 2.8µM*
CC(C)(C)c1ccc(-c2nc3cc(NC(=O)c4cc5ccccc5o4)ccc3o2)cc1 | ? | . | . | . | 4% | .
CCCCc1nc2c(c3c1C[C@H](C)OC3)CN(C(=O)COC)CC2 | . | . | . | -5%[7.66 µM] | 10%[9.22 µM] | .
O=C(Nc1nc2cc3c(cc2s1)OCO3)c1ccc(N2C(=O)CCC2=O)cc1 | -10% | 2% | -2% | . | . | 9%
O=[N+]([O-])c1cccc(-c2csc(Nc3ccccc3)n2)c1 | 13µM* | 4% | 3% | 4% | . | ?
COc1ccc(C(=O)Nc2cc(C)c(O)c(-c3nc4ccccc4s3)c2)cc1OC | 0.67µM* | . | . | . | 5% | .
CC(=O)Nc1ccc2cc3ccc(NC(C)=O)cc3nc2c1 | 11µM* | ? | ? | . | . | ?
O=C(O)CNC(=O)c1ccc(CO)o1 | . | . | . | . | 1% | .
COCCn1c(C)cc(C(=O)CSc2ccc3ccccc3n2)c1C | 12µM* | ? | 4% | -2% | 11µM* | ?
COc1ccc(-c2noc(N(C)CC(=O)Nc3cccc(C(F)(F)F)c3)n2)cc1 | 8.5µM* | ? | 2% | -10% | 9% | 22%
c1ccc(OCCSc2nnnn2-c2ccccc2)cc1 | 2.7µM* | 2.5µM* | 3.7µM* | -4% | 16µM* | 0.89µM*
